Mtb betalactam: beta-lactam sensitization of Mtb H37Rv; 330,000 compounds, 0.27% hits; inhibition, % at 25 µM; M. tuberculosis H37Rv growth with meropenem, percent inhibition; call rule not given here;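 also: growth measured after seven days incubation then overnight dye step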
GDH-TPI counter: inhibits GDH-TPI coupling enzymes, artifact for Mtb FBA screen. GDH-TPI coupled enzyme counterscreen, NADH absorbance. inhibition, % at 4.8 µM. 360,000 compounds, 1.2% hits. AID 588335; in the data active = inhibition above about 30%
Mtb FBA inh: inhibits M. tuberculosis FBA enzyme. purified M. tuberculosis FBA, fluorescence read-out. inhibition, % at 1 µM. 360,000 compounds, 2.3% hits. P9WQA3; in the data active = inhibition above about 27%
Rv3671c protease: Rv3671c (M. tuberculosis) protease inhibition. P9WHR9. inhibition, % at 5.96 µM. 320,000 compounds, 0.048% hits. AID 2606; in the data active = inhibition above about 38%;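 also: extracellular domain of Rv3671c used as enzyme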
Target sequence (P9WHR9 whole entry, looked up, the tested form may be a part): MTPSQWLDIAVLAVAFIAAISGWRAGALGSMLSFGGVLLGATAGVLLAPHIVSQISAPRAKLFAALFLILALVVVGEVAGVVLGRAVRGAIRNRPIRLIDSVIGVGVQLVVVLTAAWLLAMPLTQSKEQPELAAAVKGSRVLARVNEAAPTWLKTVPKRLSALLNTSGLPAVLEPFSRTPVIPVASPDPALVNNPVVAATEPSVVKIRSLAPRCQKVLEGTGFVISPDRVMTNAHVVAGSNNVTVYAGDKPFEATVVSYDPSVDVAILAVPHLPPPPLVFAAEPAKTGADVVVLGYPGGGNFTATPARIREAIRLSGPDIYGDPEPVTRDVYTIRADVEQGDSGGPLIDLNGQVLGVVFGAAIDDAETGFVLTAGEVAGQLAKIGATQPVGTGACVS
RecA intein inh: inhibitors of M. tuberculosis RecA intein splicing | 290,000 compounds, 0.75% hits | inhibition, % (no concentration beside the values) | cell-free RecA intein splicing, fluorescence; in the data active = inhibition above about 30%
Mtb UGM inh: Mtb UDP-galactopyranose mutase inhibition | 320,000 compounds, 0.06% hits | AID 504406 | purified UGM, fluorescence polarization probe displacement | P9WIQ1 | inhibition, % at 10 µM; in the data active = inhibition above about 10%, passing the limit was not always enough
A number is an active result; i = inactive; nt = not tested or not shown; + = active, no number. Only some compounds are listed: those with a hit (about 4% of all), similar ones and a draw of the others.

SMILES | Mtb betalactam | GDH-TPI counter | Mtb FBA inh | Rv3671c protease | RecA intein inh | Mtb UGM inh
Cc1c(OCC(=O)NC(Cc2ccc(Cl)cc2)C(=O)O)ccc2c3c(c(=O)oc12)CCC3 (stereo unspecified) | i | i | i | i | i | i
COc1cc2oc(=O)ccc2c(OC)c1CC(O)C(C)(C)O (stereo unspecified) | i | i | i | i | i | i
O=C(CN1C(=O)/C(=C/c2ccc(F)cc2)SC1=S)NC1CCS(=O)(=O)C1 (stereo unspecified) | i | i | i | i | i | i
Cc1cc(OCC(=O)O)c2c3c(c(=O)oc2c1)CCCC3 | i | i | 185 | i | i | i
O=c1cc(C(F)(F)F)[nH]c2c(C(F)(F)F)cccc12 | i | i | + | i | i | i
N#CC(C#N)=Cc1c[nH]c(=O)c(C#N)c1Nc1ccccc1 | i | i | + | i | i | i
O=C(/C=C/c1ccco1)Nc1nnc(-c2ccco2)s1 | i | i | i | i | i | i
CC(C)CN1C(=O)NC2(CCCc3ccccc32)C1=O (stereo unspecified) | i | i | i | i | i | i
CCOC(=O)c1c(-c2ccccc2)nc2ccccn12 | i | i | i | i | i | i
COc1cccc2c3cccc(OC)c3c3[nH]cnc3c12 | nt | i | i | nt | nt | nt
Cc1c(C(=O)OCC(=O)N2CCC(C)CC2)oc2ccccc12 | i | i | i | i | i | i
COC(=O)C(Cc1ccc(O)cc1)NC(=O)CCc1nc2ccccc2s1 (stereo unspecified) | i | i | i | i | i | i
N#CCC(=O)N/N=C/c1ccc(Cl)cc1 | i | i | i | i | i | i
Cc1noc(C)c1S(=O)(=O)Nc1ccccc1Oc1ccccc1 | i | i | i | i | i | i
N#Cc1ccccc1NC(=O)C1CCCO1 (stereo unspecified) | nt | i | i | nt | nt | nt
COc1cccc(-c2cnc(C(O)c3ccc(OC)c(F)c3)[nH]2)c1 (stereo unspecified) | nt | i | i | nt | nt | nt
CCN1C(=O)/C(=C/N(C)c2ccccc2)OC1=S | i | i | i | i | i | i
CN(C)c1cccc(C(=O)NNC(=O)/C=C/c2cccs2)c1 | i | i | i | i | nt | i
CC(C)n1c(=O)c(C=Nc2ccc(S(N)(=O)=O)cc2)c(O)n(Cc2ccco2)c1=O | i | 32.3 | i | i | i | i
Cc1ccc(NC(=O)CC2=NC(=O)C(CC(=O)Nc3ccccc3F)S2)cc1 (stereo unspecified) | i | 32.5 | i | i | i | i
CCOc1ccc(NC(=O)NCC2CCN(c3ccc(OC)cc3)C2)cc1 (stereo unspecified) | i | 33.3 | i | i | i | i
N#Cc1nc(-c2ccccc2)oc1N1CCCCC1 | i | i | + | i | i | i
O=c1nc2scc(-c3ccccc3)n2c2ccccc12 | i | 35.8 | i | i | i | i
COc1cc(/C=N/NC2=NS(=O)(=O)c3ccccc32)ccc1OC(C)=O | i | 34.0 | i | i | i | i
CC1(C)CN(C2CCCCC2)C(=O)[C@H]1CC(=O)Nc1ccc(Br)cc1 | nt | i | i | nt | nt | nt
SMILES | Mtb betalactam | GDH-TPI counter | Mtb FBA inh | Rv3671c protease | RecA intein inh | Mtb UGM inh
NC(=O)C(C(=O)/C=C/c1ccc(Cl)cc1)=C1SCCS1 | i | 44 | i | i | nt | i
COc1ccc(S(=O)(=O)Nc2nc3ccccc3nc2NCC2CCCO2)cc1 (stereo unspecified) | i | i | 27 | i | i | i
Cc1ccsc1/C=N/NC(=O)c1ccc(Cn2cc(Br)cn2)o1 | i | 35 | i | i | i | i
COc1ccc2cc3cc(C(=O)NCc4ccc5c(c4)OCO5)oc3nc2c1 | i | 36.8 | i | i | i | i
CC(C)CCNC(=O)c1cc2c(=O)n3ccccc3nc2s1 | i | i | 120.8 | i | i | i
CCCCN(CC)CCCNC(=O)c1cc2cc3ccc(OC)cc3nc2o1 | i | 36 | + | i | i | i
O=C(O)c1cccc(NC2=C(N3CCOCC3)C(=O)c3ccccc3C2=O)c1 | i | i | i | i | i | i
CN(C)N=Nc1nc2c(c(=O)n(C)c(=O)n2C)n1C | i | 34.0 | i | i | i | i
O=C(O)c1cccc2c1C(=O)c1ccc(-c3ccc(OC(F)(F)F)cc3)cc1S2(=O)=O | i | 32 | i | i | nt | i
Cc1cc(OCc2ccccc2)ccc1/C(O)=C1/C(=O)C(=O)N(Cc2cccnc2)C1c1ccncc1 (stereo unspecified) | i | 37.6 | i | i | i | i
N#Cc1ccc(C(=O)N/N=C/c2cn(CC(=O)O)c3ccccc23)c(F)c1 | i | 36 | i | i | i | i
COc1ccccc1-c1coc2c(CN3CCC(C)CC3)c(O)ccc2c1=O | i | i | 149 | i | i | i
CCC(=O)N1CCC(C)(C(=O)Nc2nccc3ccccc23)C1 (stereo unspecified) | nt | i | i | nt | nt | nt
O=C(c1ccc(N2CCN(C(=O)c3ccccc3)CC2)cc1)c1cccc(F)c1 | i | 37.6 | i | i | i | i
CCN(CC)C(=O)C1=C(C)N(CCC2=CCCCC2)C(=O)C(CC(=O)NCc2ccco2)C1 (stereo unspecified) | nt | i | i | nt | nt | nt
C=C(C)Cn1c2ccc(NC(=O)CCOCC)cc2c(=O)n1C | nt | i | + | nt | nt | nt
O=C1c2ccccc2NC(c2ccc(Br)s2)N1O (stereo unspecified) | i | nt | nt | i | i | i
COc1ccc(Cl)cc1C(=O)Nc1cccnc1Cl | i | i | i | i | nt | i
CC12CN3CCN(CC(C3)/C1=N\N=C1/C3CN4CCN(C3)CC1(C)C4)C2 | i | i | 113 | i | i | i
Cc1nc2nc(N)nc(OCc3ccccc3)c2nc1C | i | i | 161.2 | i | i | i
COc1ccc(-c2cc3nc(C)n(N)c(=O)c3s2)cc1 | i | 32 | + | i | i | i
CCOC(=O)C1CCC/C1=N\NC(=O)CN(c1cc(OC)ccc1OC)S(=O)(=O)c1ccccc1 (stereo unspecified) | i | i | i | i | i | i
COc1ccncc1-c1csc(C(O)c2ccccc2)n1 (stereo unspecified) | nt | i | i | nt | nt | nt
Cc1cc(NCCCn2ccnc2)n2c(nc3ccccc32)c1C#N | i | i | 70 | i | i | i
CN(C)c1ccc(/C=C(/NC(=O)c2ccccc2Cl)C(=O)NCCN2CCOCC2)cc1 | i | 42 | i | i | i | i
SMILES | Mtb betalactam | GDH-TPI counter | Mtb FBA inh | Rv3671c protease | RecA intein inh | Mtb UGM inh
CCOCCCNC(=O)CCN1C(=O)c2ccccc2Sc2ncccc21 | i | i | i | i | i | i
O=C(NCc1ccccc1Cl)c1ccc2sc([C@H]3C[C@H](O)[C@@H](CO)O3)nc2c1 | nt | i | i | nt | nt | nt
CCCCNc1c(-c2ccc(OC)c(SC3CCCCC3)c2)nc2cc(C)ccn12 | i | i | i | i | i | i
CCc1nc2ccc(C(=O)NCc3ccc4c(c3)OCO4)cn2c1N(C)C(=O)Cc1ccccc1 | nt | i | i | nt | nt | nt
CC(=O)c1c(C)oc2ccc(N(C(=O)c3ccncc3)S(=O)(=O)c3ccccc3)cc12 | i | i | i | i | i | i
CC12CN3CCN(CC(C3)/C1=N/NC(N)=O)C2 | i | i | i | i | i | i
COc1ccc(NC(C)=O)cc1CNC(=O)CN1CCOCC1 | i | i | i | i | i | i
CCN1C(=O)[C@H]2[C@@H](c3ccc(-c4ccc(OC)cc4)cc3)N3CCCC[C@@]3(C(=O)OC)[C@H]2C1=O | i | i | i | i | i | i
CCc1nnc(NC(=O)/C=C/c2ccco2)s1 | i | 47.1 | i | i | nt | i
CCN(CC)S(=O)(=O)c1ccc(OC)c(NC(=O)/C=C/c2ccco2)c1 | i | 35 | i | i | i | i

Screening data deposited in PubChem by several laboratories.
